PLC-beta3 inh: inhibitors of human phospholipase C beta3; Purified PLC-beta3, fluorogenic substrate, fluorescence; Q01970; AID 720704; inhibition, % at 12.2 µM; 0.18% of 370,000 active; in the data active = inhibition above about 11%
ADAM17 inh: inhibitors of human ADAM17 | 0.83% of 370,000 active | recombinant ADAM17, EDANS/DABCYL FRET peptide cleavage | P78536 | inhibition, % at 6.95 µM;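 active = inhibition above the mean of compounds lying between control limits plus 3 SD, set per campaign, cut at about 8.5% in these data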
PLC-gamma1 inh: PLC-gamma1 (human) inhibition, primary screen. P19174. purified PLC-gamma1, fluorogenic substrate, fluorescence. inhibition, % at 12.2 µM. 0.84% of 370,000 active; in the data active = inhibition above about 9.5%
ADAM10 inh: inhibits human ADAM10 | O14672 | recombinant ADAM10, EDANS/DABCYL FRET peptide cleavage, 3 h | inhibition, % at 7 µM | 0.62% of 370,000 active;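 active = inhibition above a per-campaign cutoff equal to the mean of compounds falling between control-based bounds plus 3 SD, cut at about 20% in these data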
Rce1 inhib: inhibitors of yeast Ras-converting enzyme; AID 2563; 0.27% of 290,000 active; calls only; Q03530; yeast membranes, quenched prenylated peptide cleavage fluorescence;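 active = fall in fluorescence gain of 50% or more versus controls, with final raw signal at or below 3038400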
Target sequence (Q03530 whole entry, looked up): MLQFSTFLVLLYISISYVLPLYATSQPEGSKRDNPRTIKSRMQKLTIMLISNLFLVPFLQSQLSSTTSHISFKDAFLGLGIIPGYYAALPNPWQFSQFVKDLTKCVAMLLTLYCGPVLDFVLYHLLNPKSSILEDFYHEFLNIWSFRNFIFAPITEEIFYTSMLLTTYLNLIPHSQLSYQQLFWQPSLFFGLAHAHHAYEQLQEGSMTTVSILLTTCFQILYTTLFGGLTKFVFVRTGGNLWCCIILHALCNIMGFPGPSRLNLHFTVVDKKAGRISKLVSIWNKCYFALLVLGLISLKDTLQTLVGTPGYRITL
ADAM10 ctr: counter-screen for ADAM17 exosite inhibitors: inhibitors of human ADAM10; shares compounds with ADAM17 inh; recombinant ADAM10, EDANS/DABCYL FRET peptide cleavage, 3 h; inhibition, % at 6.95 µM; 47% of 2,900 active;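 active = mean inhibition over the triplicate runs exceeds the activity threshold set in the earlier primary screen, cut at about 20% in these data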
ADAM17 confirm: human ADAM17 inhibition, confirmation | 65% of 2,900 active | inhibition, % at 6.95 µM | AID 743257 | shares compounds with ADAM17 inh | recombinant ADAM17, EDANS/DABCYL QFRET peptide cleavage;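 active = mean inhibition across replicates above the hit cutoff set in the primary screen, cut at about 8.5% in these data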
Of the large screens only hits and unclear results are named; the others gave an inactive call (follow-up assays come after a bar, where shown). An excerpt weighted towards active compounds, which were near 2.1% of everything screened.

COC(=O)c1ccc(CNC(=O)COC(=O)C23CC4CC(CC(C4)C2)C3)cc1	ADAM17 inh 8.7 | ADAM10 ctr inactive | ADAM17 confirm inactive
O=C(CN(c1ccccc1)S(=O)(=O)c1ccccc1)Nc1ccc(F)cc1	none
C[C@H](CO)N1C[C@H](C)[C@@H](CN(C)S(=O)(=O)c2ccc(F)cc2)Oc2ccc(NC(=O)Nc3ccc(C(F)(F)F)cc3)cc2C1=O	ADAM17 inh 9.0, ADAM10 inh 26 (no result: Rce1 inhib) | ADAM10 ctr 37 | ADAM17 confirm 19
OC(c1ccccc1)(c1ccccc1)C1CCN(CCCOc2ccc(OC(F)(F)F)cc2)CC1	none (no result: Rce1 inhib)
Cc1ccc(NC(=O)Nc2c(Cl)cccc2Cl)cn1	none
Cc1cc(C)cc(NS(=O)(=O)c2ccc3[nH]cc(C(=O)N4CCc5ccccc54)c(=O)c3c2)c1	none
CNC(=O)C1Cc2c(-c3ccccc3Oc3ccccc3)ccnc2O1 (configuration not stated)	none (no result: Rce1 inhib)
C[C@H](CO)N1C[C@H](C)[C@@H](CN(C)S(=O)(=O)c2cccs2)Oc2ccc(NC(=O)Nc3ccc(C(F)(F)F)cc3)cc2C1=O	ADAM17 inh 8.7, ADAM10 inh 29 (no result: Rce1 inhib) | ADAM10 ctr 40 | ADAM17 confirm 23
CC(C)=CCc1cc([C@@H]2COc3c(ccc4c3C=CC(C)(C)O4)C2)c(O)cc1O	ADAM17 inh 13 | ADAM10 ctr inactive | ADAM17 confirm inactive
O=C(COC(=O)c1cc([N+](=O)[O-])ccc1N1CCOCC1)c1ccccc1Cl	none
CC(C)(C)OC(=O)N1CCC(N[C@@H](Cc2c[nH]c3ccccc23)C(=O)NCC(c2ccccc2)c2ccccc2)(C(=O)NC2CCCCC2)CC1	none (no result: Rce1 inhib)
C(=N\Nc1nc(Nc2ccccc2)nc(N2CCOCC2)n1)/c1c[nH]c2ccccc12	ADAM17 inh 9.2 | ADAM10 ctr inactive | ADAM17 confirm 11
CCCCCC(=O)N1CC2(CC(c3cccc(NC(=O)CC(c4ccccc4)c4ccccc4)c3)=NO2)C[C@@H]1C(N)=O (some centres not stated)	ADAM17 inh 9.6 | ADAM10 ctr 29.0 | ADAM17 confirm 17.6
COc1ccc(-c2noc(CCC(=O)N3CCN(c4cccc(C)c4C)CC3)n2)cc1	ADAM17 inh 9.3 (no result: Rce1 inhib) | ADAM10 ctr 27 | ADAM17 confirm 16
OC(c1ccccc1)(c1ccccc1)C1CCN(CCCOc2ccc(C(F)(F)F)cc2)CC1	ADAM17 inh 11 (no result: Rce1 inhib) | ADAM10 ctr 24 | ADAM17 confirm 9.8
COc1cc(C=Nn2c(-c3cc(-c4ccccc4)n[nH]3)n[nH]c2=S)ccc1OC(C)=O	none (no result: Rce1 inhib)
N=c1c2c(ncn1Cc1ccco1)Oc1cc(O)ccc1C2c1ccccc1 (configuration not stated)	none
COc1ccc(/C=N/NC(=O)c2ccc(NC(=O)c3cccc([N+](=O)[O-])c3)cc2)c(OC)c1	none
CC(=O)Nc1cccc(-c2csc(C(C)(O)c3ccc(F)c(F)c3)n2)c1 (configuration not stated)	none (no result: Rce1 inhib)
C/C(=N\NC(=O)c1c(Br)c(C)nn1C)c1ccc(NC(=O)C(C)Oc2ccc(Cl)cc2C)cc1 (configuration not stated)	ADAM17 inh 9.1 | ADAM10 ctr inactive | ADAM17 confirm inactive

Bioassay records from PubChem.
